PubChem BioAssay AID1347142 (National Center for Advancing Translational Sciences (NCATS), 2019)
Inconclusive results are not listed. Active and inactive are the calls of the source. Calls come from the whole dose curve; as a rule, active = well fitted inhibition curve with a large enough effect; inconclusive = small, poorly fitted or top-dose-only effect; inactive = no such curve, though single readings can be large or run the other way.

These compounds were tested against N-terminal Xaa-Pro-Lys N-methyltransferase 1 (Homo sapiens) (UniProt Q9BV86) (assay: qHTS Assay for Inhibitors of N-terminal methyltransferase 1 (NTMT1): ThioGlo3 Assay Confirmatory Screen, Round 1.). Details: NTMT1 SAHH-coupled ThioGlo3 fluorescence, 30 min; series mostly up to 56.8 µM.
Procedure, shortened: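 Human NTMT1 at 125 nM was preincubated 1 min at room temperature with compounds at various concentrations or 1 uM RCC1-6 control. Substrate mix (100 uM SAM, 10 uM SAHH, 15 uM ThioGlo3) was added, and fluorescence (Ex 340/Em 450 nm) was read at start and after 30 min, normalized to background.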
Note: nearly all actives have a fitted effect of over 80% in size.
Potency is the fitted concentration of half-maximal effect.

N-terminal Xaa-Pro-Lys N-methyltransferase 1 (Homo sapiens), sequence (Q9BV86 whole entry, looked up): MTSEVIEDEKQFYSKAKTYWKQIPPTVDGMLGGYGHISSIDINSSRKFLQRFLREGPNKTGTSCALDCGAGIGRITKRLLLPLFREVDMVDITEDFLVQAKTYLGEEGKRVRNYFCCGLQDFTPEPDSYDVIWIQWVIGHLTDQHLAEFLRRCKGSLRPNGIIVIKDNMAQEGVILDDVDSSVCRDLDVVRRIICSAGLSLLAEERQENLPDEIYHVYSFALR

Potency, inactive:
Nc1ncnc2c1ncn2[C@H]1C[C@H](O)[C@@H](CO)O1
N#Cc1ccc(COC[C@H]2O[C@@H](n3c(NCc4ccc(Cl)c(Cl)c4)nc4c(N)ncnc43)[C@@H](O)[C@@H]2O)cc1
C[C@H](Cc1ccccc1)Nc1ncnc2c1ncn2[C@@H]1O[C@H](CO)C(O)[C@H]1O (stereo not given in full)
Nc1ncnc2c1ncn2[C@@H]1O[C@H](COP(=O)(O)OP(=O)(O)OP(=O)(O)OP(=O)(O)OC[C@@H]2O[C@H](n3cnc4c(N)ncnc43)[C@@H](O)C2O)C(O)[C@H]1O (stereo not given in full)
Nc1ncnc2c1nc(N1CCCCC1)n2[C@@H]1O[C@@H]2COP(=O)(O)O[C@H]2[C@H]1O
Nc1ncnc2c1ncn2[C@@H]1O[C@H](COP(=O)(O)O)[C@@H](O)[C@H]1O
NC(=O)c1ccc[n+]([C@@H]2O[C@H](COP(=O)([O-])OP(=O)(O)OC[C@H]3O[C@@H](n4cnc5c(N)ncnc54)[C@H](O)[C@@H]3O)[C@@H](O)[C@H]2O)c1
O=c1[nH]cnc2c1ncn2[C@@H]1O[C@H](CO)[C@@H](O)[C@H]1O
OC[C@@H]1O[C@@H](n2cnc3c(NC4CCCC4)ncnc32)[C@H](O)[C@H]1O
CSc1nc(N)c2ncn([C@@H]3O[C@H](COP(=O)(O)OP(=O)(O)OP(=O)(O)O)[C@@H](O)[C@H]3O)c2n1
CNc1ncnc2c1ncn2[C@@H]1O[C@H](CO)[C@@H](O)[C@@H]1O
COC(=O)c1ccc2c(c1)nc(NC(=O)c1ccccc1)n2CCCc1ccccc1
C[S+](CC[C@H](N)C(=O)O)C[C@H]1O[C@@H](n2cnc3c(N)ncnc32)[C@H](O)[C@@H]1O (stereo not given in full)
OC[C@H]1O[C@@H](n2cnc3c(N[C@H]4C[C@H]5CC[C@@H]4C5)ncnc32)[C@H](O)[C@@H]1O
Nc1ncnc2c1ncn2C1OC(COP(=O)(O)O)C(O)C1O (stereo not given)
C[C@H](Cc1ccccc1)Nc1ncnc2c1ncn2[C@@H]1O[C@H](CO)[C@@H](O)[C@H]1O

Potency, active:
COc1cc2nc(N3CCCN(C)CC3)nc(NC3CCN(Cc4ccccc4)CC3)c2cc1OC 27.1 µM
COc1cc2nc(N3CCCN(C)CC3)nc(NC3CCN(C)C3)c2cc1OC (stereo not given) 24.1 µM
C=CCNc1nc(NC2CCN(C)CC2)c2cc(OC)c(OC)cc2n1 27.1 µM
COc1cc2nc(N(C)C)nc(NC3CCN(C)CC3)c2cc1OC 24.1 µM
COc1cc2c(NC3CCN(C4CCCCC4)CC3)nc(N3CCCN(C)CC3)nc2cc1OCCCN1CCCCC1 24.1 µM
COc1cc2c(NC3CCN(C)CC3)nc(N3CCCN(C)CC3)nc2cc1OCCCCCN(C)C 24.1 µM
COc1cc2nc(N3CCOCC3)nc(NC3CC3)c2cc1OC 27.1 µM
CC[C@H](C)n1cc(C)c2c(C(=O)NCc3c(C)cc(C)[nH]c3=O)cc(-c3ccc(N4CCNCC4)nc3)cc21 21.5 µM
CCN1CCN(c2nc(NC3CC3)c3cc(OC)c(OC)cc3n2)CC1 24.1 µM
Nc1ncnc2c1[nH]c(=S)n2C1OC(CO)C(O)C1O (stereo not given) 17.1 µM
CSc1nc(N)c2ncn([C@@H]3O[C@H](COP(=O)(O)OP(=O)(O)OP(=O)(O)O)C(O)[C@H]3O)c2n1 (stereo not given in full) 21.5 µM
COc1cc2c(NC3CCN(C4CCCCC4)CC3)nc(N3CCCCCC3)nc2cc1OCCOCCN(C)C 24.1 µM
OCC1OC(n2cnc3c(NCc4ccco4)ncnc32)C(O)C1O (stereo not given) 19.2 µM
COc1cc2nc(N3CCOCC3)nc(NC3CCN(Cc4ccccc4)CC3)c2cc1OC 27.1 µM
COc1cc2c(NC3CCN(CC4CCCCC4)CC3)nc(N3CCCN(C)CC3)nc2cc1OCCOCCN(C)C 24.1 µM
COc1cc2nc(N3CCCN(C)CC3)nc(NC3CCOCC3)c2cc1OC 24.1 µM
OC[C@@H]1O[C@@H](n2cnc3c(NCc4ccco4)ncnc32)[C@H](O)[C@H]1O 24.1 µM
COc1cc2c(NC3CCN(C(C)C)CC3)nc(N3CCCCCC3)nc2cc1OCCOCCN(C)C 21.5 µM
COc1cc2c(NC3CCN(C4CCCCC4)CC3)nc(N3CCCN(C(C)C)CC3)nc2cc1OCCCN1CCCCC1 24.1 µM
